TRHR PAM: qHTS for Small Molecule Agonists and Allosteric Enhancers of Human TRH Receptor: Primary Screen for Enhancers. hit rate 0.66% among 360,000. enhancement, % at 2 µM. AID 493056, 2011. TRHR cells, fluo-8 calcium fluorescence, EC20 TRH enhancement. Thyrotropin-releasing hormone receptor (Homo sapiens), P34981; in the data active = enhancement above about 30%; note: 0% is about no effect
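TRHR-expressing cells loaded with fluo-8 calcium dye were read kinetically (ex 480/em 530) during compound addition, then stimulated with an EC20 of TRH (10 nM final). Enhancement of the Gq-mediated intracellular calcium response was scored.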
TRPV1 ag: HTS Assay for Compounds that Act as Agonists of the Vanilloid Receptor 1; AID 540275, 2011; activation, % at 8.33 µM; TRPV1-expressing cells, Fluo-8 calcium influx, agonist mode; hit rate 0.19% among 320,000; Transient receptor potential cation channel subfamily V member 1 (Homo sapiens), Q8NER1; in the data active = activation above about 80%; inconclusive = between about 30% and that limit; note: 0% is about no effect
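Cells expressing TRPV1 were dye-loaded with Fluo-8 and read kinetically: 10 s baseline, 3 min after compound (agonist portion), then 2 min after EC20 capsaicin (allosteric enhancer portion). Calcium-bound dye fluorescence at 480/520 nm.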
TRPML1 inh: qHTS for Inhibitors of the Human Mucolipin Transient Receptor Potential 1 (TRPML1). TRPML1-inducible cells, Ca2+ dye fluorescence, FDSS; hits give low values; inhibition of EC80 agonist-evoked calcium signal. activity change, negative = inhibition, % (concentration not given with the values). hit rate 0.02% among 390,000. AID 624415, 2012; in the data active = activity change below about -50%; inconclusive = between about -30% and that limit;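 note: stimulus is agonist 54-4 at its EC80 concentration; % is set by controls: 0 for no effect and ±100 for the full control effect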
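Tet-induced TRPML1-DL cells loaded with Ca8 no-wash calcium dye were read kinetically on FDSS. Compound addition was followed by EC80 agonist 54-4 (4 uM final); inhibition was read over 110 s.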
TRPV1 PAM: HTS Assay for Compounds that Act as Potentiators of the Vanilloid Receptor 1. TRPV1-expressing cells, Fluo-8 calcium influx, capsaicin EC20 potentiation. potentiation, % at 8.33 µM. hit rate 0.02% among 320,000. AID 540277, 2011; in the data active = potentiation above about 80%; inconclusive = between about 30% and that limit; note: 0% is about no effect
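Fluo-8 calcium influx in TRPV1-expressing cells, kinetic read (ex 480/em 520 nm). Compound added and read 3 min for agonist activity, followed by capsaicin at EC20 final and 2 min further read for enhancement.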
TRHR ag: qHTS for Small Molecule Agonists and Allosteric Enhancers of Human TRH Receptor: Primary Screen for Agonists; Thyrotropin-releasing hormone receptor (Homo sapiens), P34981; TRHR cells, calcium flux fluo-8, FDSS agonist mode; activation, % at 2 µM; hit rate 0.18% among 360,000; AID 493084, 2011; in the data active = activation above about 30%; note: 0% is about no effect
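Read-out: compound-evoked intracellular calcium rise in TRHR cells, fluo-8 dye, kinetic FDSS fluorescence at 1 s/cycle following a 10-cycle baseline. Cells cultured overnight before dye loading (30 min–1.5 h, RT).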
TRPML1 ag: qHTS for Agonists of the Human Mucolipin Transient Receptor Potential 1 (TRPML1). TRPML1-expressing cells, Ca2+ dye fluorescence, FDSS. activation, % (no concentration beside the values). hit rate 0.12% among 410,000; in the data active = activation above about 50%; inconclusive = mostly about 30% to 49%; note: 0% is about no effect
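Calcium fluorescence on an FDSS kinetic reader gave the read-out. Tet-induced TRPML1-DL cells were plated overnight, dye-loaded (Ca8 with quencher, 45-90 min, room temperature, dark), then read 110 s after compound addition, and again 110 s after 4uM final 54-4 (EC80).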
Numbers without * were called inactive; ? = inconclusive; . = not tested or not shown. This is a sample that favours compounds with a hit; in the whole collection about 0.99% have one here.

SMILES | TRHR PAM | TRPV1 ag | TRPML1 inh | TRPV1 PAM | TRHR ag | TRPML1 ag
Cc1cc(C)n(-c2nc3sc4c(c3c3nnc(SCC(N)=O)n23)CC(C)(C)OC4)n1 | 5 | 0 | 5 | 2 | 1 | 1
S=c1[nH]nc(-c2ccccn2)n1/N=C/c1ccc(Br)s1 | -1 | -1 | -30 | 5 | 0 | 78*
O=C1CCCC2=C1C(c1ccc(Cl)cc1)N=C(Nc1nc3ccccc3o1)N2 (stereo not given) | . | . | . | . | . | 0
c1ccc2c(c1)CCCN2 | . | . | . | . | . | 0
CNc1ccc(C=O)cc1Br | . | . | . | . | . | -1
O=C(Nc1ccc(Br)cc1Cl)c1ccc2c(=O)n3c(nc2c1)CCC3 | 12 | 3 | -7 | -6 | 0 | 6
COc1ccccc1N1CCN(C(=O)c2ccco2)CC1 | 31* | 0 | 4 | -3 | 1 | 0
CC(=O)c1ccc(N2CCN(C(=O)Nc3ccc(C)cc3)CC2)cc1 | 8 | 94* | -24 | 0 | -1 | 2
CC(Oc1ccccc1)C(=O)N[C@@H]1C(=O)N2C(C(=O)OCC3CCCCC3)C(C)(C)S[C@H]12 (stereo not given in full) | . | . | . | . | . | 0
CC(C)=CC(=O)Nc1ccc(S(=O)(=O)Nc2ccccn2)cc1 | 37* | 2 | 6 | -49 | 0 | 1
O=C(Nc1ccc(N2CCOCC2)cc1)c1ccc2ncsc2c1 | . | . | 12 | . | . | 0
O=S1(=O)CCO[C@H]2CCCC[C@@H]2N1Cc1ccccc1F | . | . | . | . | . | -1
CCOC(=O)N1CCN(c2c(Nc3cc(C)[nH]n3)c(=O)c2=O)CC1 | 35* | 1 | -1 | -2 | 0 | 0
CC(=O)c1c(C)[nH]c(C(=O)Nc2ccc(Cl)cc2)c1C | 36* | 4 | -2 | -3 | -1 | 2
O=C(N/N=C\c1ccc2c(c1)OCO2)c1ccco1 | 1 | 12 | 25 | -7 | 0 | 0
O=C(Nc1ccc2c(c1)CCC2)c1cnn2c1NC(=C1CC1)C=C2C(F)F | . | . | . | . | . | -1
CN(C)c1ccc(/C=C/c2ccnc3ccc(Br)cc23)cc1 | . | . | . | . | . | 54*
C[N+]1(CC(=O)c2ccc(O)c(O)c2)CCOCC1 | . | . | . | . | . | 0
Cc1ccc(S(=O)(=O)Nc2ccc(S(=O)(=O)Nc3nccs3)cc2)c([N+](=O)[O-])c1 | 58* | -1 | -7 | -9 | 0 | -1
COc1cc2c(NC3CCN(C)CC3)nc(N3CCCN(C)CC3)nc2cc1OCC1CCCCN1 (stereo not given) | . | . | . | . | . | 0
O=C(CN1CCN(CC(=O)Nc2ccccc2Cl)CC1)NCC1(N2CCOCC2)CCCCC1 | -2 | 0 | -10 | 3 | 1 | 98*
O=C(Cn1cc(C(F)(F)F)ccc1=O)N1CCN(S(=O)(=O)c2ccccc2)CC1 | 40* | 0 | 29 | 13 | -1 | 1
CN(C)c1ccc(/C=C/c2ccc3cc(F)ccc3n2)cc1 | . | . | . | . | . | 19
Cc1cc(C)c2nc(/N=C(\N)NC(=O)c3ccccc3)nc(C)c2c1 | 4 | 3 | 41 | 5 | 1 | 1
COC(=O)CSc1nc2sc3c(c2c(=O)n1-c1ccc(OC)cc1)CCN(C)C3 | 33* | -1 | 68 | 25 | 2 | 1
Cn1c(=O)c2c(nc3sccn32)n(C)c1=O | 0 | 2 | 14 | 88* | -1 | 0
COc1cc(C)ccc1OCc1cc(C(=O)N2CCCCCCC2)no1 | 39* | 15 | 3 | -5 | -1 | 2
Cc1ccc(NC(=O)C(NC2CCCc3ccccc32)c2ccccc2)cc1Cl (stereo not given) | 32* | -5 | -26 | 5 | 0 | 0

From PubChem BioAssay
